Results taken from ChEMBL document CHEMBL4513216, “Probing the Open Global Health Chemical Diversity Library for Multistage-Active Starting Points for Next-Generation Antimalarials” (ACS Infect Dis, 2020).
The whole screen tested about 69,000 compounds, of which about 8,600 (12%) showed an effect of 50% or more. Only a selection was taken, and strong results are over-represented in it overall.

Each molecule was assayed on Plasmodium berghei (assay: Screen against P. berghei liver stage (PbLuc), transformed with Luciferase, at 10uM). Conditions: tested at 10 uM.
Format: functional, HepG2

Compound | INHIBITION [%]
c1cncc(N2CCCC3(CN(Cc4cccs4)CCO3)C2)c1 (stereo not given) | 63.7
CC(C)NC(=O)CC1COC2(CCN(Cc3ccsc3)CC2)C1 (stereo not given) | 13.7
Cc1cc(C)nc(N2CCC(NCCSc3nnnn3C)CC2)n1 | 35.1
CN1CCN(C(=O)c2ccc3c(c2)nc(N2CCOCC2)n3C)CC1=O | -18.9
CC(C)n1nc2c(cc1=O)CN(c1nc3ccccc3s1)CC2 | 35
COc1ccc(F)c(CN2CCCC(O)(CNCc3ncc[nH]3)C2=O)c1 (stereo not given) | 33.2
CC(NC(=O)Nc1nccs1)c1cccnc1 (stereo not given) | 54.8
COCC(=O)N1CCC2(CC1)COCCN2Cc1ccc(F)cc1 | 26.4
N#CC(NC(=O)CNC(=O)c1ccccc1)c1ccsc1 (stereo not given) | 18.5
CC1CCC(C(=O)N2CCC(n3cc(C4(O)CCCC4)nn3)CC2)CC1 (stereo not given) | 47.4
CC(=O)N(Cc1noc(C)n1)C1CCN(Cc2ccc(C#N)cc2)C1 (stereo not given) | 27.4
Cc1cnc(C)c(N2CCC(C(=O)O)(n3ccc(C(C)(C)C)n3)CC2)n1 | 3.84
CC(C)c1ccc(OCCC(=O)N2CCC(C(=O)N(C)C)CC2)cc1 | -37.55
Cn1cc(C(=O)NCc2cncc3c2CCN(S(C)(=O)=O)C3)cn1 | 38.5
CN(Cc1nncn1-c1cccc(C(F)(F)F)c1)S(C)(=O)=O | -19.1
Nc1nc(Sc2cccs2)cc(N2CC[C@H](CO)[C@H](O)C2)n1 | -28
COC(=O)CCN(C)C(=O)c1ccc(-c2cscn2)cc1 | 67.3
COCC1CN(C(=O)Cc2cccs2)Cc2c1cnn2C (stereo not given) | 66
COc1ccc(CN2C[C@H]3CC[C@@H](C2)N(S(C)(=O)=O)C3)cc1 | 15.7
CCCN1CCc2c(C(=O)N(C)Cc3ccccn3)nn(C)c2C1 | 55.6
COc1ccc(C2CCCN2C(=O)NCCn2ccnc2)cc1 (stereo not given) | 21.425
O=C(N1CCCC1)N1CCc2ncnc(C3CCOC3)c2CC1 (stereo not given) | 31.8
O=C(COc1cccc2c1CCC2=O)NCCc1cccs1 | 63.7
COc1ccc(CNC(=O)N2CCOCC2C2CC2)c(C)c1 (stereo not given) | 17.4

Compound | INHIBITION [%]
CC(Cn1cncn1)NC(=O)NCc1csc(N(C)C)n1 (stereo not given) | 23.6
CCN(Cc1ccc2c(c1)OCO2)C(=O)Cn1cccnc1=O | 37.9
COc1ccc2oc(C(C)NC(=O)NCC(C)(C)C(N)=O)c(C)c2c1 (stereo not given) | 42.3
Cc1noc(C)c1CN1CCO[C@H]2CN(Cc3cccc(F)c3)C[C@H]21 | 62.9
CC(C)c1cc(N2CCC(CCC(=O)NC3CC3)CC2)n2nccc2n1 | 33.5
O=C(NCCNc1cnccn1)c1scnc1Cl | 53.3
Cc1cc(C)n(C2CCCN(C(=O)CCc3nccs3)C2)n1 (stereo not given) | 21.6
COc1cc(NC(=O)C2CC(=O)N(c3cccc(Br)c3)C2)ncn1 (stereo not given) | 63.8
CC(C)c1nsc(N2CCOC3(CCCC3)C2)n1 | -10.3
COCCN(Cc1ccc(F)cc1Cl)C(=O)c1ccncc1 | 21
O=C(c1cnccn1)N1CCCC2(CCN(Cc3ccsc3)CC2)C1 | -67.6
COc1cccc2c(=O)n(CCN3CCNCC3)cnc12 | -109
CC(=O)N1N=C(c2ccco2)OC1C(=O)N(CC(C)C)CC(C)C (stereo not given) | -33
CC(C)(C)n1cc(C(=O)N2CCN(Cc3ccncc3)CC2)cn1 | 24.15
O=C(Nc1cnccn1)[C@@H]1C[C@H]2OCC[C@H]2N(c2ncc(F)cn2)C1 | 0.923
Clc1ccc(C2(NCc3noc(C4CC4)n3)CCC2)cc1 | 8.18
O=C(C[S+]([O-])Cc1csc(C2CCCC2)n1)NC1CCCC1 (stereo not given) | 36.9
Cc1nccn1-c1cc(CNC(=O)C2CCCO2)ccn1 (stereo not given) | 21
O=C(c1ccccc1)N1CC[C@H]2C[C@@H](c3nccs3)O[C@@H]2C1 | -22.5
CCOC(=O)N1CCCn2nc(C(=O)NCCN(C)C)cc2C1 | -10.2
CCCNC(=O)CCC(=O)N1CCC(c2noc3cc(F)ccc23)CC1 | 21.8
CCN1CCOCC12CCN(C(=O)C1CCCC1)CC2 | -7.28
c1ccc(-c2noc(CN3CCc4cncnc4C3)n2)nc1 | 72.9
Cc1nn(C)c(N(C)C)c1CNCc1cccc(Cn2ccnc2)c1 | -31.5

Compound | INHIBITION [%]
c1csc(-c2noc(CNC3CCc4ncnn4C3)n2)c1 (stereo not given) | 0.65
CN(Cc1ccccc1)CC(O)Cn1cnc2ccsc2c1=O (stereo not given) | 56.6
CC(C)OCc1ccc(CNc2cncc(-n3cccn3)n2)cc1 | 80.6
COc1ccccc1NC(=O)CC(C)NCc1scnc1C (stereo not given) | 25.6
CC(C)C(NC(=O)c1cnc(N2CCOCC2)nc1)c1cccs1 (stereo not given) | 38.7
CCOc1cc(=O)n2c(c1C(=O)OCc1cccc(C)c1)CCCC2 | 43.8
CCc1nc(CN(C)C2CCN(CCc3ccncc3)C2)no1 (stereo not given) | -12.2
CC(=O)NCCNC(=O)c1cnc(-c2ccc(C)cc2C)s1 | -74.9
CC(C)CNC(=O)CN(C)S(C)(=O)=O | 40.7
COCCN1CCN(c2cc(OC)ncn2)Cc2ccc(C)nc21 | 30.3
COc1ccccc1CC(=O)NC(C)c1nc2cccnc2n1C(C)C (stereo not given) | -29.8
c1cc2c(cc1CN1CC[C@H]3[C@H]1CCN3CC1CC1)OCO2 | 6.27
Clc1ccc2nncc(N3CCCCC3)c2c1 | -0.991
O=C(c1ccc(Cl)o1)N1CCCN(Cc2cscn2)CC1 | 50.4
COCCc1nc(-c2cnn3c(C)cc(C)nc23)no1 | 34.6
COc1cc(Cl)ccc1CNC(=O)N1CCC(n2cncn2)CC1 | 0.411
Cc1ncccc1C(=O)NC1(c2cccc(F)c2)CCOCC1 | 76.2
Cc1nccn1C1CCCN(C(=O)c2cccc(Cn3ccnc3)c2)C1 (stereo not given) | -6.14
Oc1nc(N2CCOCC2)nc2c1CCN(Cc1cccnc1)CC2 | 23.3
CCCOc1ccc2ccccc2c1CN1CC[C@@]2(O)CCNC[C@H]2C1 | 5.41
CN(C)S(=O)(=O)N1CC[C@]2(C[C@H](Oc3ncccc3F)CO2)C1 | 34.1
COc1cccc(OCC2CCCN(c3cc(C(N)=O)ccn3)C2)c1 (stereo not given) | 40.7
